Calls of active or inactive are those of the source. The call rests on the fitted dose curve; in most records, active means well fitted curve in the direction sought with a large enough effect; inactive means no such curve, though single readings can be large or run the other way.

Drawing on PubChem BioAssay AID2589 (National Center for Advancing Translational Sciences (NCATS), 2010), this text covers Potency for 2 molecules.

Sequence of Lysosomal acid glucosylceramidase (Homo sapiens) (P04062 whole entry, looked up): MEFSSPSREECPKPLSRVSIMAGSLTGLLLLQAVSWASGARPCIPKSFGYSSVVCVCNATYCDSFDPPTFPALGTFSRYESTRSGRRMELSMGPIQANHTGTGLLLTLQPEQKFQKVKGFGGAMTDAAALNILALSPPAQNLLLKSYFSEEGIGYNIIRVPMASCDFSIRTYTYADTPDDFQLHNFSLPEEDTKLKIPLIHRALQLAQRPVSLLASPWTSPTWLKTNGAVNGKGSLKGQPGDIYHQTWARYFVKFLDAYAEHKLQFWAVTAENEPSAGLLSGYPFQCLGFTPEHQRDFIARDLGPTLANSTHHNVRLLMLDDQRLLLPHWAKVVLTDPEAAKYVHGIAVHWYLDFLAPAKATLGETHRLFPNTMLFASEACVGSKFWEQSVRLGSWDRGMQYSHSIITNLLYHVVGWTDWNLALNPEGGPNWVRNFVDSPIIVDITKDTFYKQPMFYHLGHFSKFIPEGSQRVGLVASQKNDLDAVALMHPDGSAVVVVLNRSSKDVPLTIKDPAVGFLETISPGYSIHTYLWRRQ

This experiment has as its target Lysosomal acid glucosylceramidase (Homo sapiens) (UniProt P04062). The experiment is described as follows: qHTS Assay for Inhibitors and Activators of N370S glucocerebrosidase as a Potential Chaperone Treatment of Gaucher Disease: Chaperone Activity in Non-Gauche Fibroblasts After Multi-day Incubation with Compound. The settings on record: Wild-type fibroblasts, GC immunofluorescence, 5-day incubation. The text has this:
NIH Chemical Genomics Center [NCGC] NIH Molecular Libraries Probe Production Centers Network [MLPCN] MLPCN Grant: MH086442-01 Assay Submitter (PI): Wei Zheng Glucocerebrosidase (GC) catalyzes the hydrolysis of beta-glucocerebroside to glucose and ceramide in lysosomes. Mutations in the glucocerebrosidase gene result in Gaucher disease, an autosomal recessive lysosomal storage disorder. Many of the mutations encountered in patients with Gaucher disease are missense alterations that may cause misfolding, decreased stability and/or mistrafficking of this lysosomal protein. […] These inhibitors include iminosugar analogs and three non-iminosugar inhibitors identified from a previous HTS of 62,000 compounds with the wild type recombinant enzyme. However, the enhancement of enzyme activity by the chaperone action of an enzyme inhibitor must be balanced against the direct inhibition of the enzyme. An enzyme activator could also function as a chaperone by binding to the enzyme and helping to correct its misfolding and mistrafficking. […] This assay attempts to quantitate translocated glucocerebrosidase protein in patient-derived fibroblasts following extended compound incubation. […]
NCGC Assay Protocol Summary: 1. […] Visualized using a fluorescence microscope and the intensity of fluorescence in the selected areas were calculated. […]
Take `S=C(NCCCc1cnc[nH]1)NCCCN(Cc1ccc(Cl)c(Cl)c1)c1ccc(Br)cn1`: the Potency was 708 nM (active).

Take `O=S(=O)(c1ccc2ccccc2c1)N1CCN(c2nc(-c3cccs3)nc3ccccc23)CC1`: the Potency was 1260 nM (active).
